The full ranking holds about 16,000 sequences; the median of “rpm ratio (pull-down/input)” is about 0.94, and the highest 2% start at about 1.7. The sample holds the highest values, similar sequences and a random draw of the others, so the mix is not that of the screen.
biological target: T1, MBP-FoxP1dN (Mus musculus, UniProt P58462 326-579); assay: PD-seq (MBP pull-down with sequencing); 20 mM Tris-HCl pH 7.5, 100 mM NaCl, 1.5 mM MgCl2, 0.4 uM protein, 0.1 uM dsDNA library, 30 min, room temperature, amylose pull-down; high values mean tight binding; details: protein: recombinant; tags: His6-MBP; chain copies: 2; dsDNA, one strand shown
T1 sequence: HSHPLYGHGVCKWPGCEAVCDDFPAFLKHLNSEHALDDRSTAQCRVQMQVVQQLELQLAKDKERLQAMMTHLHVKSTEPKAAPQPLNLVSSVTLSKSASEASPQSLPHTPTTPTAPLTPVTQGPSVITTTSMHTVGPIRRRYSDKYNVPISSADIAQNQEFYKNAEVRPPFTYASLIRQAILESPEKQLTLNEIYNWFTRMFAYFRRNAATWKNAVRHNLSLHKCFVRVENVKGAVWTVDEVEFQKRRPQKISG
Outline: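 Protein and DNA were mixed at 0.4 µM and 0.1 µM and held for 30 min at room temperature in Tris pH 7.5 buffer with NaCl and MgCl2; the protein was a His6-MBP-tagged, N-terminally truncated mouse FoxP3 or FoxP1 fragment from E. coli, and the DNA a Klenow-filled double-stranded degenerate library. Amylose resin captured the complexes, which were washed three times. Binding is read as reads-per-million enrichment of pull-down versus input after Illumina sequencing, with replicates pooled.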

Sequence	binding signal
GATGATTGTTCTCCCAGCTGATGAATTACTCACATCGAGTAAACAAATTTTCCTAATCTTTCTGTTCAAGCGCCATCTAC	1.28 RPM ratio (pull-down/input)
GATGATTGTTCTCCCAGCTGATGAATTACTTCGATCGAGTAAACAAATTTTCCTAATCTTTCTGTTCAAGCGCCATCTAC	1.01 RPM ratio (pull-down/input)
GATGATTGTTCTCCCAGCTGATGAATTGTCGTTGTCGAGTAAACAAATTTTCCTAATCTTTCTGTTCAAGCGCCATCTAC	1.38 RPM ratio (pull-down/input)
GATGATTGTTCTCCCAGCTGATGAATTCCCGCTTTCGAGTAAACAAATTTTCCTAATCTTTCTGTTCAAGCGCCATCTAC	0.937 RPM ratio (pull-down/input)
GATGATTGTTCTCCCAGCTGATGAATTTTCCACTTCGAGTAAACAAATTTTCCTAATCTTTCTGTTCAAGCGCCATCTAC	0.903 RPM ratio (pull-down/input)
GATGATTGTTCTCCCAGCTGATGAATTGACAGTTTCGAGTAAACAAATTTTCCTAATCTTTCTGTTCAAGCGCCATCTAC	1.26 RPM ratio (pull-down/input)
GATGATTGTTCTCCCAGCTGATGAATTAATCGCGTCGAGTAAACAAATTTTCCTAATCTTTCTGTTCAAGCGCCATCTAC	1.01 RPM ratio (pull-down/input)
GATGATTGTTCTCCCAGCTGATGAATTGATGTTTTCGAGTAAACAAATTTTCCTAATCTTTCTGTTCAAGCGCCATCTAC	2.82 RPM ratio (pull-down/input)
GATGATTGTTCTCCCAGCTGATGAATTCTATTGTTCGAGTAAACAAATTTTCCTAATCTTTCTGTTCAAGCGCCATCTAC	1.99 RPM ratio (pull-down/input)
GATGATTGTTCTCCCAGCTGATGAATTTCACTGGTCGAGTAAACAAATTTTCCTAATCTTTCTGTTCAAGCGCCATCTAC	0.806 RPM ratio (pull-down/input)
GATGATTGTTCTCCCAGCTGATGAATTACGTAAGTCGAGTAAACAAATTTTCCTAATCTTTCTGTTCAAGCGCCATCTAC	1.14 RPM ratio (pull-down/input)
GATGATTGTTCTCCCAGCTGATGAATTATGAATATCGAGTAAACAAATTTTCCTAATCTTTCTGTTCAAGCGCCATCTAC	1.07 RPM ratio (pull-down/input)
GATGATTGTTCTCCCAGCTGATGAATTAAGATCTTCGAGTAAACAAATTTTCCTAATCTTTCTGTTCAAGCGCCATCTAC	0.868 RPM ratio (pull-down/input)
GATGATTGTTCTCCCAGCTGATGAATTGTTTACGTCGAGTAAACAAATTTTCCTAATCTTTCTGTTCAAGCGCCATCTAC	2.79 RPM ratio (pull-down/input)
GATGATTGTTCTCCCAGCTGATGAATTAAACTCCTCGAGTAAACAAATTTTCCTAATCTTTCTGTTCAAGCGCCATCTAC	0.846 RPM ratio (pull-down/input)
GATGATTGTTCTCCCAGCTGATGAATTGTGTACCTCGAGTAAACAAATTTTCCTAATCTTTCTGTTCAAGCGCCATCTAC	1.6 RPM ratio (pull-down/input)
GATGATTGTTCTCCCAGCTGATGAATTGACTAGTTCGAGTAAACAAATTTTCCTAATCTTTCTGTTCAAGCGCCATCTAC	1.08 RPM ratio (pull-down/input)
GATGATTGTTCTCCCAGCTGATGAATTACTATCATCGAGTAAACAAATTTTCCTAATCTTTCTGTTCAAGCGCCATCTAC	1.28 RPM ratio (pull-down/input)
GATGATTGTTCTCCCAGCTGATGAATTGAGTGGCTCGAGTAAACAAATTTTCCTAATCTTTCTGTTCAAGCGCCATCTAC	0.823 RPM ratio (pull-down/input)
GATGATTGTTCTCCCAGCTGATGAATTGTTTTTCTCGAGTAAACAAATTTTCCTAATCTTTCTGTTCAAGCGCCATCTAC	2.22 RPM ratio (pull-down/input)
GATGATTGTTCTCCCAGCTGATGAATTTTTTACATCGAGTAAACAAATTTTCCTAATCTTTCTGTTCAAGCGCCATCTAC	0.953 RPM ratio (pull-down/input)
GATGATTGTTCTCCCAGCTGATGAATTTTGTTTTTCGAGTAAACAAATTTTCCTAATCTTTCTGTTCAAGCGCCATCTAC	2.75 RPM ratio (pull-down/input)
GATGATTGTTCTCCCAGCTGATGAATTTACACAATCGAGTAAACAAATTTTCCTAATCTTTCTGTTCAAGCGCCATCTAC	1.87 RPM ratio (pull-down/input)
GATGATTGTTCTCCCAGCTGATGAATTCACGACCTCGAGTAAACAAATTTTCCTAATCTTTCTGTTCAAGCGCCATCTAC	0.767 RPM ratio (pull-down/input)
GATGATTGTTCTCCCAGCTGATGAATTATTTTATTCGAGTAAACAAATTTTCCTAATCTTTCTGTTCAAGCGCCATCTAC	1.22 RPM ratio (pull-down/input)
GATGATTGTTCTCCCAGCTGATGAATTGGGTCCTTCGAGTAAACAAATTTTCCTAATCTTTCTGTTCAAGCGCCATCTAC	0.85 RPM ratio (pull-down/input)

Reference: publication PMC12820563, “FoxP3 forms a head-to-head dimer in vivo and stabilizes its multimerization on adjacent microsatellites”
